± gives the standard deviation of the averaged measurements. About 6,200 targets were measured; listed, in parts, are those with the largest changes and a random draw of the rest.

Compound in this test: Nc1ncnc2c1ncn2[C@@H]1O[C@H](COP(=O)(O)OP(=O)(O)NP(=O)(O)O)[C@@H](O)[C@H]1O [adenylyl imidodiphosphate]
Description: NP40-soluble protein abundance relative to vehicle (solubility fold change) (ratio); higher = more soluble protein in presence of AMP-PNP. The gist of the method: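 Crude Jurkat lysate, prepared by Dounce homogenisation, was exposed to eight concentrations from 0.1 to 10 mM for 10 min at room temperature and then 3 min at 37 °C. Solubilisation used 0.8% NP40 with benzonase for 60 min at 4 °C, followed by ultracentrifugation and TMT labelling of the supernatant for LC-MS/MS. After vsn normalisation of intensities, each value is the fold change against the detergent-processed vehicle within each replicate, across three independent experiments.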

UniProt P43686, sequence (P43686 whole entry): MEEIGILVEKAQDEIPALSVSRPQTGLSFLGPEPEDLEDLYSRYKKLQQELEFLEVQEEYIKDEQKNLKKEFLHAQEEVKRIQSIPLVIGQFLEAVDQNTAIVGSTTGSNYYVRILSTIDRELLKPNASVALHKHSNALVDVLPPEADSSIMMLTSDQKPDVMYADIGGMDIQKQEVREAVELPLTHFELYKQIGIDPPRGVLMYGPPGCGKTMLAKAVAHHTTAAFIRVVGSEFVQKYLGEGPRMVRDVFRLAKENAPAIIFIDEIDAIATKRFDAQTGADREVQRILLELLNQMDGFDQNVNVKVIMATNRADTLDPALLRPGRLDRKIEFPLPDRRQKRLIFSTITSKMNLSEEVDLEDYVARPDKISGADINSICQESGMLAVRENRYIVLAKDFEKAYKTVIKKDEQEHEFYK
UniProt Q01082, sequence (Q01082 whole entry): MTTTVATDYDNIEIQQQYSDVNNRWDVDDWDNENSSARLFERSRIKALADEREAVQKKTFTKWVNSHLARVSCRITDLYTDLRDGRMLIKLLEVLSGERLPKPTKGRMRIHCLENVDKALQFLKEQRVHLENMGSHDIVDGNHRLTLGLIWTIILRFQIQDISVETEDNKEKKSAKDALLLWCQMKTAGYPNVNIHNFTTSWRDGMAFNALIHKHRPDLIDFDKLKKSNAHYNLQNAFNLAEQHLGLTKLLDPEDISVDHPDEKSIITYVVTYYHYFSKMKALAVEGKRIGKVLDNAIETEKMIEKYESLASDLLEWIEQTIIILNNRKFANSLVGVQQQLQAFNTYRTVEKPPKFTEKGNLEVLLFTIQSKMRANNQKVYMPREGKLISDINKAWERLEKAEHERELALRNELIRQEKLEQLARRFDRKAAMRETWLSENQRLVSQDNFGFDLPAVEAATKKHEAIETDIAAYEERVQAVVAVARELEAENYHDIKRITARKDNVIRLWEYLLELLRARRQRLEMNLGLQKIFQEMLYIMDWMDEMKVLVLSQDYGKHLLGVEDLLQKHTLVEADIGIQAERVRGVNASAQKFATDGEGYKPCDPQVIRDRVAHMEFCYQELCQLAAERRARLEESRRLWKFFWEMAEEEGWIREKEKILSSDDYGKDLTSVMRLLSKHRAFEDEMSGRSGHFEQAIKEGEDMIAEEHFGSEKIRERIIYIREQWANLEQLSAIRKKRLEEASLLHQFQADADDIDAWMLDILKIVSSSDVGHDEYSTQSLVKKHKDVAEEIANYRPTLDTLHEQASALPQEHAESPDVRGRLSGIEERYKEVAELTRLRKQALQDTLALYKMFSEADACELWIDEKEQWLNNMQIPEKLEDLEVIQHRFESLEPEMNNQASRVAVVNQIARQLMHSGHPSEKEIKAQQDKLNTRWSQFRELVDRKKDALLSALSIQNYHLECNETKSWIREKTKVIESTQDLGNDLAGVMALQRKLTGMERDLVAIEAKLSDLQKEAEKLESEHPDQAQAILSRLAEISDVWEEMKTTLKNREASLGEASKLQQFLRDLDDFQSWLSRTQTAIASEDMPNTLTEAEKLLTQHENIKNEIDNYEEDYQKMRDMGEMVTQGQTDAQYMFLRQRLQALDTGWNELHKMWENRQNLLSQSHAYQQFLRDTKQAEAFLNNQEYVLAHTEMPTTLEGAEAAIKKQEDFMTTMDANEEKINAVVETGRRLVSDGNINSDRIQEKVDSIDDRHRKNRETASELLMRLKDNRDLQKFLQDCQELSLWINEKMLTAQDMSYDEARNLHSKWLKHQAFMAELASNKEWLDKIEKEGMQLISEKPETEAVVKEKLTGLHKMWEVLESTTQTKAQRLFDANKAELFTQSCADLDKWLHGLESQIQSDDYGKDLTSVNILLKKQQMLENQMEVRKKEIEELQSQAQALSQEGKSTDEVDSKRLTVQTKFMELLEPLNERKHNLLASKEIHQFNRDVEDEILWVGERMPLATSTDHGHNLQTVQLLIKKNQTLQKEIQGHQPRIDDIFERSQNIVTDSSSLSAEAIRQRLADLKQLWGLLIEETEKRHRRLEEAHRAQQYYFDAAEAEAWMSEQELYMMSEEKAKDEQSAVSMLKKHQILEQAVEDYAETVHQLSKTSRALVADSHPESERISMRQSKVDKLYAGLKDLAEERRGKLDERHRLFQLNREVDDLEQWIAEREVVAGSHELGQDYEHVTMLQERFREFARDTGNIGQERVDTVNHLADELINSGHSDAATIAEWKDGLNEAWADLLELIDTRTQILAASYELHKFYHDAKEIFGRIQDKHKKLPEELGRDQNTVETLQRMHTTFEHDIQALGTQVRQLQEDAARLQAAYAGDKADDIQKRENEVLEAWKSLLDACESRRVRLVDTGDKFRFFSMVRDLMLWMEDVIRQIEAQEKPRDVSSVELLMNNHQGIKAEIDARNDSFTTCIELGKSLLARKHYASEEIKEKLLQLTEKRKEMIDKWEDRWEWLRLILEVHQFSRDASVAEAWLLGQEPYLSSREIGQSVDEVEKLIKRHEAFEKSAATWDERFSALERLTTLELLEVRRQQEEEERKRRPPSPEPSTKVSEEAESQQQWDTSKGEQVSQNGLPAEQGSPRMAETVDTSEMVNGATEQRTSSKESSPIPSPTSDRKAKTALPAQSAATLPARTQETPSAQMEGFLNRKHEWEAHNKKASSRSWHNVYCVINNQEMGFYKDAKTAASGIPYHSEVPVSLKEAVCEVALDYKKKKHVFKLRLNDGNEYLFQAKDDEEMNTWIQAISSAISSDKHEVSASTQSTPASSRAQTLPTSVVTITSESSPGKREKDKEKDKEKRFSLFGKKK
UniProt P14854, sequence (P14854 whole entry): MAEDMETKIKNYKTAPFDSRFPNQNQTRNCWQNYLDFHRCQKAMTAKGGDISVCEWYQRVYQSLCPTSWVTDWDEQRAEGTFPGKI
UniProt P23771, sequence (P23771 whole entry): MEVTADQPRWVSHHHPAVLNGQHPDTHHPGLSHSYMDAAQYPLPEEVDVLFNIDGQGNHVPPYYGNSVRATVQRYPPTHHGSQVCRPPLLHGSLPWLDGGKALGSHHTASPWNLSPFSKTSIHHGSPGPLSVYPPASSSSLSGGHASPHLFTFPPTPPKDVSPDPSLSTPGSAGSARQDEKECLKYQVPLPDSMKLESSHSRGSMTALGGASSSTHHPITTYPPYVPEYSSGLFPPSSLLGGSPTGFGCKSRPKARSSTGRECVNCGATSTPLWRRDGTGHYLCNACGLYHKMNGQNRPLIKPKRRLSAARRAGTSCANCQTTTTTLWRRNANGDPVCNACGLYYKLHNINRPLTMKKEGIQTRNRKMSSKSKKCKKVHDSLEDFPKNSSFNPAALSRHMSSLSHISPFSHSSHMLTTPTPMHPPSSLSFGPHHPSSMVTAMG
UniProt Q12974, sequence (Q12974 whole entry): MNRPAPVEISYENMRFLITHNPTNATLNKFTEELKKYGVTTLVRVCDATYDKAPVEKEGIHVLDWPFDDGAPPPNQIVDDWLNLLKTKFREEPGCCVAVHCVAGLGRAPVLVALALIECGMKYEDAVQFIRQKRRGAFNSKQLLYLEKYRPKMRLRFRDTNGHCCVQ
UniProt P26368, sequence (P26368 whole entry): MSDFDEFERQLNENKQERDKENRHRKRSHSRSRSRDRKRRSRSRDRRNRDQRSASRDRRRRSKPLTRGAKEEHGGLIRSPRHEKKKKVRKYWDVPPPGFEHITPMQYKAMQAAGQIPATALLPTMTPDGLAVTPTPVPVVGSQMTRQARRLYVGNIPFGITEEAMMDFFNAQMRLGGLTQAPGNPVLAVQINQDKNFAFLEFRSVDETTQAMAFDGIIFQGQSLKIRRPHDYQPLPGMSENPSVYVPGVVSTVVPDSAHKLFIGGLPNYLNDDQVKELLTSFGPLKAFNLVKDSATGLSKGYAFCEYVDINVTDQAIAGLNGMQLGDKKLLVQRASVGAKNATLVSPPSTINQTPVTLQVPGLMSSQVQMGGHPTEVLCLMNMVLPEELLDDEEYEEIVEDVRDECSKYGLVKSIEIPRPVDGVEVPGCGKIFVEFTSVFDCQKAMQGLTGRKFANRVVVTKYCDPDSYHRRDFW
UniProt P05114, sequence (P05114 whole entry): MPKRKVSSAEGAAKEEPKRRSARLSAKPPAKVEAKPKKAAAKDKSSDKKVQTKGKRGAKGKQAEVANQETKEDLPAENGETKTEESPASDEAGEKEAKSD
UniProt P63279, sequence (P63279 whole entry): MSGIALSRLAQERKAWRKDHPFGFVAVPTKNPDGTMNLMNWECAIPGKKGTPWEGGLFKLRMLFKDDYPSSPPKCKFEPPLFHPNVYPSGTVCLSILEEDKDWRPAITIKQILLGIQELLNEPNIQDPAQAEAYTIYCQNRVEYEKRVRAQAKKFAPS
UniProt P05771, sequence (P05771 whole entry, looked up): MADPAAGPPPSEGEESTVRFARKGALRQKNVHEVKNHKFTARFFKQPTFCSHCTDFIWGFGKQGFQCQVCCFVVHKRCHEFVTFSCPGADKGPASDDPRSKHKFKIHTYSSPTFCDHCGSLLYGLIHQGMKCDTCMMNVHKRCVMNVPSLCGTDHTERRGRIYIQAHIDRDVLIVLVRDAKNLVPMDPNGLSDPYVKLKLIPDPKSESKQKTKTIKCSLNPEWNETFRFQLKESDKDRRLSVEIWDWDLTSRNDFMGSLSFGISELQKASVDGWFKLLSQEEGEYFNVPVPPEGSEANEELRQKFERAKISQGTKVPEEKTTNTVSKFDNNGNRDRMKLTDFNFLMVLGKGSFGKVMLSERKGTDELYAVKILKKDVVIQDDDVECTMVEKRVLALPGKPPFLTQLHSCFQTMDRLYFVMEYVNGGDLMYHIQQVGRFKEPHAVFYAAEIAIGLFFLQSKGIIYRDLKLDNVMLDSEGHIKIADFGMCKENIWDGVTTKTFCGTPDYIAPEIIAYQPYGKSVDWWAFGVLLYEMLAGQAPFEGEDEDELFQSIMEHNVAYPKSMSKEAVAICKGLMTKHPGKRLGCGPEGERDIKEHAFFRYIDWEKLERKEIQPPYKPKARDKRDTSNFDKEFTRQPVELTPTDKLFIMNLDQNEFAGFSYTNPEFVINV

For COX6B1 (UniProt P14854), the NP40-soluble protein abundance runs as follows: (concentration: 1mM) 0.864 ± 0.041; (concentration: 2mM) 0.926 ± 0.032; (concentration: 4mM) 0.916 ± 0.063; (concentration: 6mM) 0.86 ± 0.055; (concentration: 8mM) 0.821 ± 0.016; (concentration: 10mM) 0.839 ± 0.019.

Turning to HNRNPH2 (UniProt P55795), the NP40-soluble protein abundance by setting is: (concentration: 1mM) 0.9889 ± 0.0045; (concentration: 2mM) 0.934 ± 0.086; (concentration: 4mM) 0.946 ± 0.028; (concentration: 6mM) 0.947 ± 0.023; (concentration: 8mM) 0.9566 ± 0.0082; (concentration: 10mM) 0.908 ± 0.019.

Regarding PSMC4 (UniProt P43686), the NP40-soluble protein abundance turned out to be 0.906 ± 0.041 (concentration: 1mM); 0.921 ± 0.06 (concentration: 2mM); 0.885 ± 0.08 (concentration: 4mM); 0.871 ± 0.079 (concentration: 6mM); 0.866 ± 0.082 (concentration: 8mM); 0.859 ± 0.1 (concentration: 10mM).

On to UniProt P26368|P26368-2, for which the NP40-soluble protein abundance (concentration: 1mM) came to 0.986 ± 0.075; the NP40-soluble protein abundance (concentration: 2mM) worked out at 1 ± 0.025; the NP40-soluble protein abundance (concentration: 4mM) came to 1.11 ± 0.069; the NP40-soluble protein abundance (concentration: 6mM) is 1.24 ± 0.098; the NP40-soluble protein abundance (concentration: 8mM) came to 1.41 ± 0.09; the NP40-soluble protein abundance (concentration: 10mM) amounted to 1.51 ± 0.12.

Turning to CAPZA2 (UniProt P47755), the NP40-soluble protein abundance runs as follows: (concentration: 1mM) 1.01 ± 0.013; (concentration: 2mM) 0.966 ± 0.02; (concentration: 4mM) 0.9851 ± 0.0046; (concentration: 6mM) 0.9821 ± 0.0042; (concentration: 8mM) 1.004 ± 0.0091; (concentration: 10mM) 0.986 ± 0.017.

With HIST1H1C (UniProt P16403), the NP40-soluble protein abundance turned out to be 1.02 ± 0.05 (concentration: 1mM); 1.13 ± 0.042 (concentration: 2mM); 1.07 ± 0.023 (concentration: 4mM); 1.17 ± 0.06 (concentration: 6mM); 1.2 ± 0.095 (concentration: 8mM); 1.54 ± 0.15 (concentration: 10mM).

As for UniProt Q01082|Q01082-3, the NP40-soluble protein abundance (concentration: 1mM) worked out at 1.05 ± 0.028; the NP40-soluble protein abundance (concentration: 2mM) was found to be 1.08 ± 0.035; the NP40-soluble protein abundance (concentration: 4mM) is 1.05 ± 0.019; the NP40-soluble protein abundance (concentration: 6mM) was determined as 1.08 ± 0.06; the NP40-soluble protein abundance (concentration: 8mM) was determined as 1.05 ± 0.032; the NP40-soluble protein abundance (concentration: 10mM) was determined as 1.09 ± 0.056.

In the case of HMGN1 (UniProt P05114), the NP40-soluble protein abundance (concentration: 1mM) amounted to 1.23 ± 0.1; the NP40-soluble protein abundance (concentration: 2mM) is 1.36 ± 0.18; the NP40-soluble protein abundance (concentration: 4mM) stood at 1.28 ± 0.074; the NP40-soluble protein abundance (concentration: 6mM) was 1.57 ± 0.15; the NP40-soluble protein abundance (concentration: 8mM) stood at 1.54 ± 0.16; the NP40-soluble protein abundance (concentration: 10mM) turned out to be 1.89 ± 0.36.

UniProt P23771|P23771-2: the NP40-soluble protein abundance worked out at 0.959 ± 0.029 (concentration: 1mM); 0.99 ± 0.043 (concentration: 2mM); 0.9254 ± 0.0013 (concentration: 4mM); 0.895 ± 0.0095 (concentration: 6mM); 0.908 ± 0.012 (concentration: 8mM); 0.908 ± 0.022 (concentration: 10mM).

On to UniProt Q12974|Q12974-4, for which the NP40-soluble protein abundance was 1.04 ± 0.032 (concentration: 1mM); 1.022 ± 0.0039 (concentration: 2mM); 0.956 ± 0.027 (concentration: 4mM); 0.996 ± 0.025 (concentration: 6mM); 1.02 ± 0.029 (concentration: 8mM); 0.988 ± 0.02 (concentration: 10mM).

Regarding RBM5 (UniProt P52756), the NP40-soluble protein abundance reads like this: (concentration: 1mM) 1.05 ± 0.026; (concentration: 2mM) 1.072 ± 0.0062; (concentration: 4mM) 1.09 ± 0.038; (concentration: 6mM) 1.06 ± 0.071; (concentration: 8mM) 1.06 ± 0.061; (concentration: 10mM) 1.1 ± 0.071.

For the target POLR3D (UniProt P05423), the NP40-soluble protein abundance worked out at 0.982 ± 0.017 (concentration: 1mM); 1.01 ± 0.02 (concentration: 2mM); 0.993 ± 0.035 (concentration: 4mM); 0.961 ± 0.041 (concentration: 6mM); 0.971 ± 0.037 (concentration: 8mM); 0.998 ± 0.065 (concentration: 10mM).

With UniProt P62857, the NP40-soluble protein abundance (concentration: 1mM) is 0.941 ± 0.041; the NP40-soluble protein abundance (concentration: 2mM) turned out to be 0.993 ± 0.078; the NP40-soluble protein abundance (concentration: 4mM) was 0.919 ± 0.069; the NP40-soluble protein abundance (concentration: 6mM) turned out to be 0.837 ± 0.071; the NP40-soluble protein abundance (concentration: 8mM) came to 0.74 ± 0.057; the NP40-soluble protein abundance (concentration: 10mM) came to 0.847 ± 0.092.

For the target UniProt P05771|P05771-2, the NP40-soluble protein abundance is, setting by setting: (concentration: 1mM) 1.05 ± 0.019; (concentration: 2mM) 1.03 ± 0.016; (concentration: 4mM) 1.04 ± 0.029; (concentration: 6mM) 1.04 ± 0.012; (concentration: 8mM) 1.05 ± 0.017; (concentration: 10mM) 1.04 ± 0.03.

In the case of UniProt P63279, the NP40-soluble protein abundance is 0.993 ± 0.076 (concentration: 1mM); 1.01 ± 0.076 (concentration: 2mM); 1.01 ± 0.1 (concentration: 4mM); 1.04 ± 0.12 (concentration: 6mM); 1.12 ± 0.07 (concentration: 8mM); 1.07 ± 0.066 (concentration: 10mM).

Source of the values: the supplement of paper PMC6411743.
